The target in experiment [1] is Paired box protein Pax-6 (Homo sapiens) (UniProt P26367). Put plainly: ATG_Pax6_CIS: Attagene CIS-FACTORIAL HepG2 Assay for human Paired Box 6 (PAX6) (AID 2282956). The settings on record: HepG2 CIS-FACTORIAL PAX6 reporter transcription, RNA readout; actives raise or lower the signal. Put shortly:
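Fluorescent RT-PCR products separated by capillary electrophoresis report PAX6-linked promoter mRNA in HepG2 cells 24 h post-dose. Curves fitted bidirectionally, DMSO as negative control.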

A short description of experiment [2]: ATG_PXRE_CIS: Attagene CIS-FACTORIAL HepG2 Assay for human Pregnane X Receptor Element (PXRE) (AID 2282957). The following applies: HepG2 Attagene CIS-FACTORIAL PXRE reporter, mRNA; actives raise or lower the signal. The method in brief: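 Bidirectional activity, baselined to DMSO, derived from reporter mRNA fluorescence (RT-PCR plus capillary electrophoresis) in HepG2 cells bearing cis-promoter reporter units, 24 h exposure.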

A short description of experiment [3]: ATG_RORE_CIS: Attagene CIS-FACTORIAL HepG2 Assay for human RAR-related Orphan Receptor Element (RORE) (AID 2282959). The settings on record: HepG2 Attagene cis-factorial RORE reporter, mRNA; actives raise or lower the signal. Put shortly:
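A 24-hour exposure of transfected HepG2 hepatoma cells precedes RNA isolation and reporter RT-PCR. Labeled products are digested with HpaI and resolved by capillary electrophoresis, with gain or loss of signal scored relative to DMSO.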

A short description of experiment [4]: ATG_Sox_CIS: Attagene CIS-FACTORIAL HepG2 Assay for human SRY-box transcription factor (SOX) (AID 2282960). The settings on record: HepG2 Attagene cis-factorial SOX reporter, mRNA; actives raise or lower the signal. Put shortly: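 HepG2, cis reporter units, 24 h exposure. Reporter mRNA: RT-PCR → FAM labelling → HpaI → CE fluorescence. Bidirectional fit vs DMSO.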

In experiment [5] the target is Transcription factor Sp1 (Homo sapiens) (UniProt P08047). Put plainly: ATG_Sp1_CIS: Attagene CIS-FACTORIAL HepG2 Assay for human Specificity Protein 1 (Sp1) (AID 2282961). The following applies: HepG2 Sp1 cis-reporter transcription, actives raise or lower the signal. The method in brief: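 Liver-derived HepG2 cells, cis-element reporter library, 24 h treatment; RNA isolated, cDNA amplified with reporter-specific primers, FAM-labeled fragments sized on capillary analyzer. DMSO baseline, bidirectional curve fit.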

Experiment [6] addresses Signal transducer and activator of transcription 3 (Homo sapiens) (UniProt P40763). Put plainly: ATG_STAT3_CIS: Attagene CIS-FACTORIAL HepG2 Assay for human Signal Transducer and Activator of Transcription 3 (STAT3) (AID 2282963). The settings on record: HepG2, Attagene cis-factorial STAT3 reporter transcription; actives raise or lower the signal. The method in brief:
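HepG2, MRTU-transfected, 24 h dosing. RNA → RT → PCR → FAM label → HpaI → CE. Bidirectional fit vs DMSO.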

Experiment [7] can be described thus: ATG_TA_CIS: Attagene CIS-FACTORIAL HepG2 Assay for human TA Basal Promoter (AID 2282964). The following applies: HepG2 Attagene CIS-factorial TA basal promoter reporter; actives raise or lower the signal. The method in brief:
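Transient MRTU transfection of HepG2 preceded 24 h compound exposure. Reporter mRNA levels were then read by RT-PCR with capillary electrophoresis, and this background-control endpoint was fitted bidirectionally to DMSO.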

The nature of experiment [8]: ATG_TCF_b_cat_CIS: Attagene CIS-FACTORIAL HepG2 Assay for human T-Cell-Factor with beta-catenin (TCF/b-cat) (AID 2282965). The following applies: HepG2 TCF/beta-catenin cis-reporter transcription, actives raise or lower the signal. Put shortly:
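HepG2 cells transiently transfected with multiple cis-promoter-regulated reporter transcription units, so endogenous transcription factor activity is measured. Reporter mRNA read 24 hours after dosing by RT-PCR, fluorescent labelling and capillary electrophoresis; bidirectional fitting against DMSO.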

The nature of experiment [9]: ATG_PPRE_CIS: Attagene CIS-FACTORIAL HepG2 Assay for human Peroxisome Proliferator-activated Response Element (PPRE) (AID 2282958). The following applies: HepG2 PPRE cis-element reporter, Attagene transcription factor profiling; actives raise or lower the signal. Put shortly:
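PPRE activity in HepG2: transient cis-reporter transfection, 24 h compound incubation, reporter mRNA by RT-PCR and CE fluorescence; gain/loss fitted against DMSO.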

Experiment [10] in a line: ATG_SREBP_CIS: Attagene CIS-FACTORIAL HepG2 Assay for human Sterol Regulatory Element Binding (SREBP) (AID 2282962). The settings on record: HepG2 Attagene cis-factorial SREBP reporter, mRNA; actives raise or lower the signal. Put shortly:
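Endogenous factor activity is measured in HepG2 through multiplexed reporter units under cis-element control. Following a 24 h incubation, reporter transcripts are reverse-transcribed, PCR-amplified and sized by capillary electrophoresis; activity is fitted in both directions relative to DMSO.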

Where “and” joins values, the source holds several entries; their conditions need not be identical. Equal entries are not always repeated. The source holds several records for some structures; these can differ, active in one and inactive in another. Calls of active or inactive are those of the source. Rule for the calls: active = hit-call score of the fitted dose curve at least 0.9, where 1 is the maximum; inactive = score below 0.9.

Chain of Paired box protein Pax-6 (Homo sapiens) (P26367 whole entry, looked up): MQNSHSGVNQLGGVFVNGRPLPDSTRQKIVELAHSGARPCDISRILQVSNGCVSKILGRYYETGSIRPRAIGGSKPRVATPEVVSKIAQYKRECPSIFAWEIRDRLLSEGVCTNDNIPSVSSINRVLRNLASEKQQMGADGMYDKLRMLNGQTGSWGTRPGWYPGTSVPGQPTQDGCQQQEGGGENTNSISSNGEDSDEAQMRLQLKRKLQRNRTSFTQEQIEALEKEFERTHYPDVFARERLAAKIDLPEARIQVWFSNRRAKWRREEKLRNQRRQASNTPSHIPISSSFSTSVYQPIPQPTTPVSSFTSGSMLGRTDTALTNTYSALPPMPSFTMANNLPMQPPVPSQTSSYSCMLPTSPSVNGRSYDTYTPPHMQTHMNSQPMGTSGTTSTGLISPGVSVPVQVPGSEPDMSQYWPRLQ
Chain of Signal transducer and activator of transcription 3 (Homo sapiens) (P40763 whole entry, looked up): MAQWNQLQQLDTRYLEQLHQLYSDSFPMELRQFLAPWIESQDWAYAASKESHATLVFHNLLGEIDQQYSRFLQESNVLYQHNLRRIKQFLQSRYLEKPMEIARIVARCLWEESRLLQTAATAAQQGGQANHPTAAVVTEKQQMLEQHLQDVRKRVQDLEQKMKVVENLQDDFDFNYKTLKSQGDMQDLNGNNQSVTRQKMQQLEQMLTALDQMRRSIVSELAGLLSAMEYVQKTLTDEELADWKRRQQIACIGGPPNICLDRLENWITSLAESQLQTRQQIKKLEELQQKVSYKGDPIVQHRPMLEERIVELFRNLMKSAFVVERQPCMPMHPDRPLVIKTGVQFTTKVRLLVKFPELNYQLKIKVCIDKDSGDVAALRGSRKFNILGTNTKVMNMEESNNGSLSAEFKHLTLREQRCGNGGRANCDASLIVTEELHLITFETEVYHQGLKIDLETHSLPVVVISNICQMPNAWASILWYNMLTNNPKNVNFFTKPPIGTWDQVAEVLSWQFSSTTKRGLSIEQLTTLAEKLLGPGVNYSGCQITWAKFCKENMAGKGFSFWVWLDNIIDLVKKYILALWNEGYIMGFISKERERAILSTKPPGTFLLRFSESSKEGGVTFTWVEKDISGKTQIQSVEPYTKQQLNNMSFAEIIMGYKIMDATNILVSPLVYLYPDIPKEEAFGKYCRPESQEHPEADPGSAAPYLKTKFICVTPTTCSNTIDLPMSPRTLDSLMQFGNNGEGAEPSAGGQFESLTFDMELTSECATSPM
Chain of Transcription factor Sp1 (Homo sapiens) (P08047 whole entry, looked up, the tested form may be a part): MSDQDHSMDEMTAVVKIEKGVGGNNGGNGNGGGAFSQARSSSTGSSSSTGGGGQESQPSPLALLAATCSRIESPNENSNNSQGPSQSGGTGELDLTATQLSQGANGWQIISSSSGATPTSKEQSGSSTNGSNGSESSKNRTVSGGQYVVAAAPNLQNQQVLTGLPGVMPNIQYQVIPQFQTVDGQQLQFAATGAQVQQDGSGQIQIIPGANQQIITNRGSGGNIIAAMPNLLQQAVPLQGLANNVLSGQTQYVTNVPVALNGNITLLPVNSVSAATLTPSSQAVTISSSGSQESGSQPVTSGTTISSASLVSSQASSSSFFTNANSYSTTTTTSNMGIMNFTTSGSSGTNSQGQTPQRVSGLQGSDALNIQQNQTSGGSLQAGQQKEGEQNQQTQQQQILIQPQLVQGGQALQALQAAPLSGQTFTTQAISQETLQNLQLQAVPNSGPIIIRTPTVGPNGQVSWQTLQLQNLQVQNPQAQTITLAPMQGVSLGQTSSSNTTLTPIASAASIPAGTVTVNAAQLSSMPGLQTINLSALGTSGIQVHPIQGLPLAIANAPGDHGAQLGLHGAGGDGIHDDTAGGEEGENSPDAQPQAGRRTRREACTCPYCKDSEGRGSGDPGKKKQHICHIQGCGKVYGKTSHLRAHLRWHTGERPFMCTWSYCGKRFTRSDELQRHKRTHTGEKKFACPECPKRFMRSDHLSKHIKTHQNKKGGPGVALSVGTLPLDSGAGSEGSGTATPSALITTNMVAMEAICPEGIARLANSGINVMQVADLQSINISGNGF

Consider `CCCCCCCCN(C)C`, for which the call in experiment [1], in experiment [2], in experiment [3], in [4], in experiment [5] and in experiment [6] was inactive. For the same compound, the compound was classed as inactive in experiment [7] and in [8].

Consider `Cn1cc[nH]c1=S`, for which the outcome in experiment [1], in experiment [9], in [3], in experiment [4], in [5] and in experiment [10] was inactive. Also, the compound was called inactive in experiment [6], in [7] and in [8].

What is called AC50 is the midpoint of the concentration-response curve, whichever way the signal moves. As to `COc1cc2c(c(OC)c1OC)-c1ccc(OC)c(=O)cc1[C@@H](NC(C)=O)CC2`, the result in [1], in experiment [2], in experiment [3], in experiment [4], in [5] and in experiment [6] was inactive. The compound was classed as inactive in experiment [7]. Also, the AC50 in experiment [8] was 0.348 µM (active).

On to `FC(F)(F)COC(OCC(F)(F)F)OCC(F)(F)F`, for which the outcome in experiment [1], in experiment [9], in experiment [3], in [4], in experiment [5] and in experiment [10] was inactive. In addition, the call in experiment [6], in experiment [7] and in experiment [8] was inactive.

Turning to `O=S1(=O)CCCO1`, the compound was classed as inactive in [1], in experiment [9], in [3], in [4], in [5] and in experiment [10]. For the same compound, the result in experiment [6], in experiment [7] and in [8] was inactive.

On to `CC(C)CCCCCCOC(=O)C1CCCCC1C(=O)OCCCCCCC(C)C` (stereo unspecified), for which the outcome in experiment [1], in experiment [9], in experiment [3], in experiment [4], in experiment [5] and in experiment [10] was inactive. Moreover, the result in experiment [6], in experiment [7] and in experiment [8] was inactive.

As for `OC(O)(C(F)C(O)(O)C(F)(F)F)C(F)(F)F`, the compound was classed as inactive in experiment [1], in [9], in experiment [3], in [4], in [6] and in experiment [7]. The compound was called inactive in experiment [8]. The AC50 in experiment [9] is 3.62 µM (active); in experiment [5] it was 64.6 µM (active) and 96.6 µM (active); in experiment [10], 66.4 µM (active) and 37.5 µM (active); in experiment [8] it was 3.07 µM (active).

Regarding `OCCNCCO`, the compound was classed as inactive in experiment [1], in [2], in [4], in experiment [5], in experiment [6] and in experiment [7]. In addition, the result in experiment [8] was inactive.

For the compound `CCCC(CCC)C(=O)O`, the outcome in experiment [1], in [2], in experiment [4], in experiment [5], in experiment [10] and in [6] was inactive. The call in experiment [7] and in experiment [8] was inactive.

Regarding `CCCCCCCCCCCCCCCCOS(=O)(=O)O`, the compound was classed as inactive in experiment [1], in [2], in experiment [3], in experiment [4], in experiment [5] and in experiment [10]. In addition, the compound was called inactive in experiment [6] and in experiment [7]. In addition, in experiment [8], the AC50 is 25.7 µM (active).

In the case of `c1ccc2c(c1)-c1cccc3c1c-2cc1ccccc13`, the compound was called inactive in experiment [1], in experiment [9], in experiment [3], in experiment [4], in experiment [5] and in experiment [10]. Further, the compound was called inactive in [6], in [7] and in experiment [8]. Besides, the AC50 in experiment [9] is 2.26 µM (active).

Regarding `O=C(O)c1ccc2c(c1)nc(C(=O)NC1CCN(C3CC3)CC1)n2Cc1cc(-c2ccc(Cl)s2)on1`, the compound was classed as inactive in experiment [1], in [3], in experiment [4], in [5], in [10] and in experiment [6]. Also, the call in [7] and in experiment [8] was inactive. Moreover, in experiment [9], the AC50 was 0.149 µM (active).

`CCCCCCCCCCCCCCO`: the outcome in [1], in [4], in experiment [5], in experiment [7] and in [8] was inactive. Moreover, the AC50 in experiment [2] is 100 µM (active); in [10] it was 171 µM (active); in experiment [6] it was 158 µM (active).

For `FC(F)(F)C(F)(F)C(F)(F)C(F)(F)C(F)(F)C(F)(F)I`, the result in experiment [1], in experiment [9], in [3], in experiment [4], in [5] and in [10] was inactive. In addition, the outcome in experiment [6], in experiment [7] and in experiment [8] was inactive.

For the compound `O=C(O)[C@H](O)[C@@H](O)C(=O)O`, the compound was classed as inactive in experiment [1], in experiment [2], in experiment [3], in [4], in experiment [5] and in experiment [6]. Besides, the compound was classed as inactive in experiment [7] and in experiment [8].

Regarding `Cc1ccc(S(=O)(=O)NC(=O)NN2CCCCCC2)cc1`, the compound was called inactive in experiment [1], in experiment [9], in experiment [3], in [4], in experiment [5] and in experiment [10]. Further, the compound was classed as inactive in experiment [6], in [7] and in [8].

On to `CC[C@H](C)C(=O)O[C@H]1C[C@H](O)C=C2C=C[C@H](C)[C@H](CC[C@@H](O)C[C@@H](O)CC(=O)O)[C@H]21`, for which the compound was called inactive in [1], in [9], in experiment [3], in [4], in experiment [5] and in [6]. The outcome in experiment [7] and in experiment [8] was inactive.

`CCc1ccc(O)c(C(C)(C)C)c1`: the compound was called inactive in [1], in [3], in experiment [4], in experiment [5], in [6] and in experiment [7]. In addition, the result in experiment [8] was inactive. In addition, in experiment [9], the AC50 is 42 µM (active).

Turning to `C[C@]12C=CC(=O)C=C1CC[C@H]1[C@@H]3C[C@@H](O)[C@](O)(C(=O)CO)[C@@]3(C)C[C@H](O)[C@@]12F`, the compound was called inactive in [1], in experiment [9], in experiment [3], in experiment [4], in experiment [5] and in experiment [10]. In addition, the call in experiment [6], in [7] and in [8] was inactive.

Consider `CCn1nc(C)c2c1C(=O)NCC(c1ccc(O)cc1)=N2`, for which the outcome in [1], in experiment [9], in experiment [4], in experiment [5], in experiment [6] and in experiment [7] was inactive. The result in experiment [8] was inactive.

With `OCC(CO)(CO)CO`, the compound was classed as inactive in experiment [1], in experiment [9], in experiment [3], in experiment [4], in [5] and in [10]. For the same compound, the compound was classed as inactive in experiment [6], in experiment [7] and in experiment [8].

For the origin of these results see PubChem BioAssay (EPA / NIEHS).
